From PubChem BioAssay (NCI)
The panel holds about 83,000 compounds, 20% with a hit somewhere; the sample as a whole holds those more often.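 Cell lines were cultured in 96-well plates, exposed to a single compound concentration, and assessed for percent growth 48 hours later.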 The source made the active and inactive calls. Rule for the calls: active = growth percent below 10; inactive = the rest.

Experiments:
Assay in all cases: NCI-60 one-dose screen, 48 h (100 = growth as untreated, 0 = no growth, -100 = all killed)
RPMI-8226 leukemia = conditions: 10 µM unless noted
OVCAR-8 ovarian = conditions: 10 µM unless noted
OVCAR-5 ovarian = conditions: 10 µM unless noted
OVCAR-4 ovarian = conditions: 10 µM unless noted
SK-OV-3 ovarian = conditions: 10 µM unless noted
IGROV1 ovarian = conditions: 10 µM unless noted
OVCAR-3 ovarian = conditions: 10 µM unless noted
HS 578T breast = conditions: 10 µM unless noted
NCI/ADR-RES ovarian = conditions: 10 µM unless noted
T-47D breast = conditions: 10 µM unless noted
BT-549 breast = conditions: 10 µM unless noted
MDA-MB-435 melanoma = conditions: 10 µM unless noted
SW-620 colon = conditions: 10 µM unless noted
MCF7 breast = conditions: 10 µM
HCT-116 colon = conditions: 10 µM unless noted
HCC-2998 colon = conditions: 10 µM unless noted
KM12 colon = conditions: 10 µM unless noted

Measured: growth

CN1C(=O)N(C)C2Nn3c(s/c(=C4\C(=O)N(CCc5ccccc5)c5ccccc54)c3=O)=NC21 (stereo unspecified)
active: MDA-MB-435 melanoma 5.64%
inactive: RPMI-8226 leukemia 57.2% | OVCAR-8 ovarian 80.9% | OVCAR-5 ovarian 75.2% | OVCAR-4 ovarian 79.3% | SK-OV-3 ovarian 76.9% | IGROV1 ovarian 83% | OVCAR-3 ovarian 39.7% | HS 578T breast 70.5% | NCI/ADR-RES ovarian 43.8% | T-47D breast 67.6% | BT-549 breast 72.5% | SW-620 colon 51.9% | MCF7 breast 43.2% | HCT-116 colon 37.2% | HCC-2998 colon 85.9% | KM12 colon 66.1%

COc1ccc(C2Nc3nc(OC)n(C)c(=O)c3N=C3c4ccccc4C(=O)C32)cc1 (stereo unspecified)
inactive: RPMI-8226 leukemia 92.1% | OVCAR-8 ovarian 103% | OVCAR-5 ovarian 103% | OVCAR-4 ovarian 88.5% | SK-OV-3 ovarian 109% | IGROV1 ovarian 140% | OVCAR-3 ovarian 94.6% | HS 578T breast 100% | NCI/ADR-RES ovarian 97.6% | T-47D breast 101% | BT-549 breast 86.3% | MDA-MB-435 melanoma 78.5% | SW-620 colon 90% | MCF7 breast 74.5% | HCT-116 colon 95.4% | HCC-2998 colon 103% | KM12 colon 75%

COc1ccccc1C(=O)O/N=C(\N)Cc1cccc2ccccc12
active: OVCAR-3 ovarian 4.24%
inactive: RPMI-8226 leukemia 73.4% | OVCAR-8 ovarian 78.6% | OVCAR-5 ovarian 95.2% | OVCAR-4 ovarian 62.3% | SK-OV-3 ovarian 103% | IGROV1 ovarian 86.7% | HS 578T breast 97% | NCI/ADR-RES ovarian 69.8% | T-47D breast 93.3% | BT-549 breast 99.4% | MDA-MB-435 melanoma 105% | SW-620 colon 97.3% | MCF7 breast 78.9% | HCT-116 colon 81.5% | HCC-2998 colon 89.4% | KM12 colon 87.9%

NC(CCl)=NCCC[C@H](N)C(=O)O
inactive: RPMI-8226 leukemia 99.6% | OVCAR-8 ovarian 99.5% | OVCAR-5 ovarian 105% | OVCAR-4 ovarian 93% | SK-OV-3 ovarian 105% | IGROV1 ovarian 116% | OVCAR-3 ovarian 117% | HS 578T breast 99.3% | NCI/ADR-RES ovarian 101% | T-47D breast 98.2% | BT-549 breast 129% | MDA-MB-435 melanoma 100% | SW-620 colon 100% | MCF7 breast 84.8% | HCT-116 colon 99% | HCC-2998 colon 99.9% | KM12 colon 106%

CCC1=C[C@@H]2CN(C1)Cc1c([nH]c3ccccc13)[C@@](C(=O)OC)(c1cc3c(cc1OC)N(C)[C@H]1[C@@](O)(C(=O)OC)[C@H](OC(C)=O)[C@]4(CC)[C@@H]5C[C@@H]5CN5CC[C@]31[C@@H]54)C2
inactive: OVCAR-8 ovarian 14.5% | OVCAR-5 ovarian 44.6% | OVCAR-4 ovarian 14.6% | T-47D breast 72% | BT-549 breast 12.8% | SW-620 colon 26.1%
active: RPMI-8226 leukemia -20.3% | SK-OV-3 ovarian -24% | IGROV1 ovarian 1.74% | OVCAR-3 ovarian -25.8% | HS 578T breast -5.73% | NCI/ADR-RES ovarian 1.35% | MDA-MB-435 melanoma -57.7% | MCF7 breast 3.46% | HCT-116 colon 6.72% | HCC-2998 colon -13.1% | KM12 colon 5.74%

COc1ccc(Cn2c(Br)c3c(c2-c2cc(OC)c(OC)c(OC)c2)CCc2sc(NC(C)=O)nc2-3)cc1
inactive: RPMI-8226 leukemia 53.5% | OVCAR-8 ovarian 60.4% | OVCAR-5 ovarian 96.8% | OVCAR-4 ovarian 49.8% | SK-OV-3 ovarian 35.5% | HS 578T breast 24.6% | NCI/ADR-RES ovarian 27.1% | T-47D breast 37.2% | BT-549 breast 74.2% | SW-620 colon 20.5% | MCF7 breast 16.3% | HCT-116 colon 40.7% | HCC-2998 colon 70.2% | KM12 colon 30.4%
active: IGROV1 ovarian 6.54% | OVCAR-3 ovarian -14.4% | MDA-MB-435 melanoma -57%

COc1c(B(O)O)cccc1-c1nc2ccc3n[nH]c(F)c3c2c2c1CCCC2
inactive: RPMI-8226 leukemia 42.3% | OVCAR-8 ovarian 72% | OVCAR-5 ovarian 105% | OVCAR-4 ovarian 96% | SK-OV-3 ovarian 79% | IGROV1 ovarian 80% | OVCAR-3 ovarian 91% | HS 578T breast 43.9% | NCI/ADR-RES ovarian 79.6% | T-47D breast 106% | MDA-MB-435 melanoma 88.3% | SW-620 colon 59.7% | MCF7 breast 61.5% | HCT-116 colon 43.9% | HCC-2998 colon 116% | KM12 colon 40.7%
active: BT-549 breast 5.08%

CCCC(=O)CC(C)=O.CCCC(=O)CC(C)=O.[Cu]
inactive: RPMI-8226 leukemia 102% | OVCAR-8 ovarian 93.1% | OVCAR-5 ovarian 117% | OVCAR-4 ovarian 113% | SK-OV-3 ovarian 77.3% | IGROV1 ovarian 103% | OVCAR-3 ovarian 116% | HS 578T breast 110% | NCI/ADR-RES ovarian 101% | T-47D breast 77.1% | BT-549 breast 111% | MDA-MB-435 melanoma 109% | SW-620 colon 106% | MCF7 breast 92.4% | HCT-116 colon 95.9% | HCC-2998 colon 102% | KM12 colon 102%

COc1ccc(Br)c(/C=C2\SC(=Nc3ccc(O)cc3)NC2=O)c1
inactive: RPMI-8226 leukemia 51.7% | OVCAR-8 ovarian 98% | OVCAR-5 ovarian 104% | OVCAR-4 ovarian 83% | SK-OV-3 ovarian 89.9% | IGROV1 ovarian 94.3% | OVCAR-3 ovarian 102% | HS 578T breast 86.5% | NCI/ADR-RES ovarian 106% | T-47D breast 68.5% | BT-549 breast 83.5% | MDA-MB-435 melanoma 87.2% | SW-620 colon 104% | MCF7 breast 70.4% | HCT-116 colon 98.7% | HCC-2998 colon 109% | KM12 colon 84.2%

CCN1C(=O)N(CC)C2Nn3c(s/c(=C4\C(=O)N(C(C)C)c5ccccc54)c3=O)=NC21 (stereo unspecified)
inactive: RPMI-8226 leukemia 23.3% | OVCAR-8 ovarian 39.9% | OVCAR-5 ovarian 64% | OVCAR-4 ovarian 35.2% | SK-OV-3 ovarian 35.5% | IGROV1 ovarian 49.5% | OVCAR-3 ovarian 19.4% | HS 578T breast 60.1% | T-47D breast 27.9% | BT-549 breast 27.7% | SW-620 colon 32.4% | HCC-2998 colon 34.6% | KM12 colon 28.5%
active: NCI/ADR-RES ovarian 7.07% | MDA-MB-435 melanoma 1.02% | MCF7 breast 9% | HCT-116 colon 6.5%

Cn1nc(C(F)(F)F)c(-c2ccc(Cl)c(C(F)(F)F)c2)c1-c1ccc(OCc2ccc(Cl)cc2)cc1O
inactive: OVCAR-5 ovarian 53.4% | OVCAR-4 ovarian 30.2% | SK-OV-3 ovarian 20.6% | IGROV1 ovarian 38.9% | HS 578T breast 22.8% | BT-549 breast 39.8% | MDA-MB-435 melanoma 24.7% | SW-620 colon 13.9% | HCC-2998 colon 13.5%
active: RPMI-8226 leukemia -17.9% | OVCAR-8 ovarian 7.41% | OVCAR-3 ovarian 1.24% | NCI/ADR-RES ovarian 8.38% | T-47D breast -0.38% | MCF7 breast 4.01% | HCT-116 colon -0.403% | KM12 colon 8.83%

Clc1ccc(Nc2scc3[n+]2CCC3)cc1
inactive: RPMI-8226 leukemia 98.5% | OVCAR-8 ovarian 103% | OVCAR-5 ovarian 96.5% | OVCAR-4 ovarian 88.9% | SK-OV-3 ovarian 97.7% | IGROV1 ovarian 104% | OVCAR-3 ovarian 101% | HS 578T breast 100% | NCI/ADR-RES ovarian 96.8% | T-47D breast 89.7% | BT-549 breast 99.2% | MDA-MB-435 melanoma 97.7% | SW-620 colon 96.9% | MCF7 breast 89.6% | HCT-116 colon 96.2% | HCC-2998 colon 104% | KM12 colon 97.8%

CN(C)/C=C1\SC(=Nc2ccc(Cl)cc2)NC1=O
inactive: RPMI-8226 leukemia 108% | OVCAR-8 ovarian 97.8% | OVCAR-5 ovarian 96% | OVCAR-4 ovarian 108% | SK-OV-3 ovarian 104% | IGROV1 ovarian 102% | OVCAR-3 ovarian 107% | HS 578T breast 95.5% | NCI/ADR-RES ovarian 102% | T-47D breast 105% | BT-549 breast 104% | MDA-MB-435 melanoma 104% | SW-620 colon 99.9% | MCF7 breast 91% | HCT-116 colon 104% | HCC-2998 colon 104% | KM12 colon 106%

COc1ccc(C2c3ccc4ccccc4c3Oc3ncn(CCCn4ccnc4)c(=N)c32)cc1OC (stereo unspecified)
inactive: RPMI-8226 leukemia 36.1% | OVCAR-8 ovarian 67.8% | OVCAR-5 ovarian 67.5% | OVCAR-4 ovarian 58.9% | SK-OV-3 ovarian 76.1% | IGROV1 ovarian 72.8% | OVCAR-3 ovarian 61.3% | HS 578T breast 83.9% | NCI/ADR-RES ovarian 67.8% | T-47D breast 72.4% | BT-549 breast 69.9% | MDA-MB-435 melanoma 64.5% | SW-620 colon 64.4% | MCF7 breast 51.8% | HCT-116 colon 28.8% | HCC-2998 colon 73.3% | KM12 colon 84.2%

CCOC(=O)c1c2c(n3cccc(Cl)c13)C(=O)c1ncccc1C2=O
inactive: RPMI-8226 leukemia 61.2% | OVCAR-8 ovarian 12% | OVCAR-5 ovarian 84.1% | OVCAR-4 ovarian 23.5% | SK-OV-3 ovarian 54.4% | IGROV1 ovarian 61.9% | HS 578T breast 61.3% | NCI/ADR-RES ovarian 38.3% | T-47D breast 75.9% | BT-549 breast 69.2% | MDA-MB-435 melanoma 79.9% | SW-620 colon 36.4% | MCF7 breast 43.3% | HCC-2998 colon 46% | KM12 colon 46.3%
active: OVCAR-3 ovarian 5.39% | HCT-116 colon 8.41%

CCCc1c(C)c2sc(=O)[nH]c2[nH]c1=O
inactive: RPMI-8226 leukemia 112% | OVCAR-8 ovarian 104% | OVCAR-5 ovarian 103% | OVCAR-4 ovarian 100% | SK-OV-3 ovarian 104% | IGROV1 ovarian 112% | OVCAR-3 ovarian 113% | HS 578T breast 103% | NCI/ADR-RES ovarian 105% | T-47D breast 102% | BT-549 breast 110% | MDA-MB-435 melanoma 112% | SW-620 colon 102% | MCF7 breast 97.6% | HCT-116 colon 106% | HCC-2998 colon 106% | KM12 colon 105%

NC1(N2SC(S)=C3CCCC=C32)CCCCC1
inactive: RPMI-8226 leukemia 95.8% | OVCAR-8 ovarian 107% | OVCAR-5 ovarian 104% | OVCAR-4 ovarian 107% | SK-OV-3 ovarian 100% | IGROV1 ovarian 93.6% | OVCAR-3 ovarian 107% | HS 578T breast 103% | NCI/ADR-RES ovarian 104% | T-47D breast 84.5% | BT-549 breast 118% | MDA-MB-435 melanoma 107% | SW-620 colon 99.3% | MCF7 breast 95.4% | HCT-116 colon 98.4% | HCC-2998 colon 101% | KM12 colon 102%

CN1CCN(Cc2ccc(C(=O)Nc3cncc(C#Cc4cnc5cccnn45)c3)cc2C(F)(F)F)CC1
inactive: RPMI-8226 leukemia 29% | OVCAR-8 ovarian 78.7% | OVCAR-5 ovarian 47.2% | OVCAR-4 ovarian 41.8% | SK-OV-3 ovarian 78.9% | IGROV1 ovarian 31.5% | OVCAR-3 ovarian 63.3% | HS 578T breast 54.8% | NCI/ADR-RES ovarian 91.6% | T-47D breast 81.2% | BT-549 breast 78.3% | MDA-MB-435 melanoma 57.7% | SW-620 colon 21.8% | MCF7 breast 20.4% | HCT-116 colon 13% | HCC-2998 colon 90% | KM12 colon 12.7%
